A number with no mark means an inactive call. Inconclusive results are not listed. Calls of active or inactive are those of the source. Unless noted, the call rests on the fitted dose curve; in most records, active means well fitted curve in either direction with a large enough effect (not every such curve was filed as active); inconclusive means small, poorly fitted or top-dose-only effect, or another doubt; inactive means flat fitted curve, though single readings scatter.
Columns and labels:
[1] = molecular target: Lysosomal acid glucosylceramidase (Homo sapiens) (UniProt P04062); assay: Glucocerebrosidase-p2 (AID 348; in the data active means potency below about 10 µM; further: potency means the concentration at half of the fitted maximal effect); conditions: purified GBA, blue fluorogenic substrate, 40 min
Outline: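 Normal human glucocerebrosidase (0.2 nM) with blue fluorogenic substrate (80 uM final) in citrate/phosphate pH 5.9 with 10mM sodium taurocholate, 0.01% tween-20; 40 min RT, NaOH/glycine stop; fluorescence Ex 365/Em 440; AC50 from a titration from 0.6 nM upwards.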

[2] = AP1 Signaling Pathway (AID 357); conditions: ME-180 AP-1-bla reporter, EGF-induced, beta-lactamase ratio, 5 h; at 7.69 µM (top of the series) unless noted;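 further: ME-180 reporter cells stimulated with EGF at its EC50 level; on the % scale 0 is the no-effect control and ±100 the full control effect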
Outline: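 Cells are seeded overnight, exposed to compound titrations and an EC50 level of EGF for 5 hours at 37 °C, then loaded with CCF4 dye for 2.5 hours. Beta-lactamase activity under the AP-1 element is read as a blue/green ratio.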

[3] = NFAT Signaling Pathway (AID 444); conditions: Jurkat NFAT-bla M1, carbachol, beta-lactamase ratio, 5 h; at 7.69 µM (top of the series) unless noted;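 further: carbachol stimulus at about its EC50 of 1 µM final; on the % scale 0 is the no-effect control and ±100 the full control effect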
Outline: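 Jurkat cells carrying an NFAT-driven β-lactamase reporter and co-transfected muscarinic M1 receptor were treated with compound plus carbachol (1 uM final, an EC50 level) for 5 h at 37 °C. CCF4 loading followed for 1 h at RT; 460/530 nm ratio gave %activity.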

[4] = Stat Signaling Pathway (AID 446); conditions: ME-180 (cervical carcinoma) SIE beta-lactamase reporter, IL-6 stimulated, 5 h; at 7.69 µM (top of the series) unless noted;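 further: ME-180 cervical cancer cells given 40 pM IL-6 alongside compound; SIE-controlled beta-lactamase reporter measured as 460/530 nm FRET emission ratio; on the % scale 0 is the no-effect control and ±100 the full control effect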
Outline: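 Compound effects on IL-6-induced STAT reporter activity were measured in ME-180 cells. After overnight culture, cells were co-treated with 40 pM IL-6 for 5 hrs before beta-lactamase substrate loading at room temperature.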

[5] = molecular target: Glucocorticoid receptor (Homo sapiens) (UniProt P04150); assay: GR-GFP Redistribution (AID 450;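 active means compounds whose dose series gives a full or clear partial fitted curve of increased nuclear translocation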; further: potency means the concentration at half of the fitted maximal effect); conditions: U2OS GR-GFP nuclear translocation, laser cytometry, 2 h
[6] = molecular target: Glucocorticoid receptor (Homo sapiens) (UniProt P04150); assay: GR-EFC Redistribution (AID 451; calls by dose curve; further: potency means the concentration at half of the fitted maximal effect); conditions: CHO-K1 GR-EFC translocation, beta-gal luminescence, 2 h
Outline: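 CHO-K1 cells stably expressing nuclear-localized β-gal enzyme acceptor and GR fused C-terminally to the enzyme donor fragment; ligand-driven nuclear translocation restores β-gal by complementation. Compounds titrated up to 46 uM final, 2 h at 37 °C; luminescence read.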

[7] = molecular target: Mitogen-activated protein kinase 10 (Mus musculus) (UniProt Q61831); assay: JNK3 AlphaScreen Assay (AID 530); conditions: JNK3 lysate, c-Jun phosphorylation; series mostly up to 11.4 µM;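 further: kinase came from lysate of stimulated human HepG2 cells; signal reports phosphorylation of biotinylated GST-cJun 1-79 at Ser73 with 10 µM ATP; on the % scale 0 is the no-effect control and ±100 the full control effect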
Outline: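 Biotinylated GST-cJun(1-79) served as substrate for JNK3 in HepG2 lysates stimulated with IL-1beta and TNF-alpha. ATP was 10 uM final, pH 7.6. Ser73 phosphorylation was quantified by AlphaScreen (680 nm excitation).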

[8] = molecular target: 3',5'-cyclic-AMP phosphodiesterase 4B (Homo sapiens) (UniProt Q07343); assay: qHTS Assay for Inhibitors of PDE-IV (AID 607; active means well fitted activation curve with a large enough effect in the main read-out, with a control signal flat, not every such curve was filed as active; further: % of control where 0% means no effect); conditions: HEK293 ACTOne CNG channel cells, membrane potential fluorescence; series mostly up to 22.9 µM
Outline: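 ACTOne HEK293 cells carry a modified cAMP-gated CNG channel and express endogenous PDE4; plated 1000 cells/well, compounds up to 22.9 uM final. Membrane-potential dye fluorescence (ex 535/em 590) was read; parental cells received 10 uM forskolin + 100 uM RO 20-1724.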

Sequence of Glucocorticoid receptor (Homo sapiens) (P04150 whole entry, looked up, the tested form may be a part): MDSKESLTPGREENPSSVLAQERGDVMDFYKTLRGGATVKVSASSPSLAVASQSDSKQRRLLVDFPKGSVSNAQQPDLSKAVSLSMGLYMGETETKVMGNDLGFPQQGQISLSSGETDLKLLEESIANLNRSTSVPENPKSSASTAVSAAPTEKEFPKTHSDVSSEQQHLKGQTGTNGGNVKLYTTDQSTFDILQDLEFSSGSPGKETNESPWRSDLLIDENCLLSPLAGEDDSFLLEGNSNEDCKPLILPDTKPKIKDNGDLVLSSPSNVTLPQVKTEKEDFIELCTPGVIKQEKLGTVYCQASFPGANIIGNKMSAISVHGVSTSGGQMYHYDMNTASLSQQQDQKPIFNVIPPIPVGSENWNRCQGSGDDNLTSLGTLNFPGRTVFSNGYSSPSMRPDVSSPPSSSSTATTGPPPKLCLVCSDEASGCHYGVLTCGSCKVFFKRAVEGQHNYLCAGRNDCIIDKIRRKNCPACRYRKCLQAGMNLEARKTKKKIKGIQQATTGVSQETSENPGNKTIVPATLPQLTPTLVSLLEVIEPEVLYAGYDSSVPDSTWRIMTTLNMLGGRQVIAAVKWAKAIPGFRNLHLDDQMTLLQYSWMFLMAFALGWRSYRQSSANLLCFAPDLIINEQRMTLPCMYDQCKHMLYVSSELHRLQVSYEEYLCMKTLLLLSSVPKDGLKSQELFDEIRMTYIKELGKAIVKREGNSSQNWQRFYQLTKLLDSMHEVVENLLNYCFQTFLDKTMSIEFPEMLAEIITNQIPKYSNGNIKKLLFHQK
Sequence of Lysosomal acid glucosylceramidase (Homo sapiens) (P04062 whole entry, looked up): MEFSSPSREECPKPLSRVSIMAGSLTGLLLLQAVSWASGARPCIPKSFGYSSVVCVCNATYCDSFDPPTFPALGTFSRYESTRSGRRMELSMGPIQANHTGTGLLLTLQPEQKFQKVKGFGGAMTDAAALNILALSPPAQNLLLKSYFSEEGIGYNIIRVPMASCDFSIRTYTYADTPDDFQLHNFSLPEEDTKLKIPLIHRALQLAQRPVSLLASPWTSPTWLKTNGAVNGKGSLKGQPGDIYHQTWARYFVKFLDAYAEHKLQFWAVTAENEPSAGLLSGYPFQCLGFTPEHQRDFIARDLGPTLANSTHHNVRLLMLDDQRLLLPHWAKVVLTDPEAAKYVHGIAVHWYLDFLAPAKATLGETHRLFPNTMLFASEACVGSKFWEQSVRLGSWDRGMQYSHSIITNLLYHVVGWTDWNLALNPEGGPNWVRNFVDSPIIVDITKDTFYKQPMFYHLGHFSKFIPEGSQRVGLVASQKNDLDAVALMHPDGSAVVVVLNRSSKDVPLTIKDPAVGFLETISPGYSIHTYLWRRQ
Sequence of 3',5'-cyclic-AMP phosphodiesterase 4B (Homo sapiens) (Q07343 whole entry, looked up): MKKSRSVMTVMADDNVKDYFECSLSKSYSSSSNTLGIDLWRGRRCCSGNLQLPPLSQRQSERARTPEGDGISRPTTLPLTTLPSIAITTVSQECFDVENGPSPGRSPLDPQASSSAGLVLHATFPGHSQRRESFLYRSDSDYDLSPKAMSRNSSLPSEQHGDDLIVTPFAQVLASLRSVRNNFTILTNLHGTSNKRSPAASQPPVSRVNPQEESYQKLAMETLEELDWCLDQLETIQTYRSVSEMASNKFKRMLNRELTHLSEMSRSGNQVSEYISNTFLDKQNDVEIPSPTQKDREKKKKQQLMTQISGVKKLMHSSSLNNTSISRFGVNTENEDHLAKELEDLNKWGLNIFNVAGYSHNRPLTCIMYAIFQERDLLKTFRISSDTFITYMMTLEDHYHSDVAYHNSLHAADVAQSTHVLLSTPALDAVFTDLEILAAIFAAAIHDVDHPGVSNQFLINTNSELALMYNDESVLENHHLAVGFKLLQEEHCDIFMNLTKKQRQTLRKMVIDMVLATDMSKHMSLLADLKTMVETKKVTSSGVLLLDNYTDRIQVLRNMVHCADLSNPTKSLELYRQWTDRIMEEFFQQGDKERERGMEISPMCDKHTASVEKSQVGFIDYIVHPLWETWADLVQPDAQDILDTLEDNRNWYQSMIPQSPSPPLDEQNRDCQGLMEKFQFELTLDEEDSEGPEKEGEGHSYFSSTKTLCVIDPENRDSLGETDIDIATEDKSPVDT

Compound	Potency [1]	activity change, negative = inhibition [2] [%]	activity change, negative = inhibition [3] [%]	activity, negative = inhibition [4] [%]	Potency [5] [µM]	Potency [6] [µM]	Potency [7]	Potency [8]
O=C(O)c1cc(C(=O)O)cc(N2C(=O)c3ccccc3C2=O)c1	> 11.4 µM	4.16	6.56	-2.79	> 46	> 9.22	inactive	inactive
Cc1nc(CN2CCCCC2)c(O)c(=O)[nH]1	> 11.4 µM	-7.91	12.6	-9.62	> 46	> 9.22	inactive	inactive
Cc1cc(Cl)ccc1OCC(=O)Oc1c(Cl)c(Cl)c(Cl)c(Cl)c1Cl	> 11.4 µM	0.808	-13.6	-0.45	> 46	> 9.22	inactive	inactive
Cn1cnc([N+](=O)[O-])c1Sc1nc(N)nc2c1ncn2[C@H]1C[C@H](O)[C@@H](CO)O1	> 11.4 µM	-4.23	-2.48	0.176	> 46	> 9.22	inactive	inactive
C[N+]1(CCN=C=NC2CCCCC2)CCOCC1	> 11.4 µM	9.01	-4.19	-0.107	> 46	> 9.22	inactive	inactive
NS(=O)(=O)c1ccc(NC(=O)Nc2cccc3ccccc23)cc1	> 11.4 µM	-4.66	12.6	-9.73	> 46	> 9.22	inactive	inactive
CN(/N=C\c1ccccc1O)c1ccc2ccccc2n1	> 11.4 µM	-2.44	-9.81	1.98	> 46	> 9.22	inactive	inactive
O=C(C[C@@H](C(=O)O)N1CCOCC1)c1ccccc1	> 11.4 µM	8.49	-28.5	-2.89	> 46	> 9.22	inactive	inactive
CC(C)[C@H](Nc1ncnc2nc[nH]c12)C(=O)O	> 11.4 µM	7.63	-3.53	-3.88	> 46	> 9.22	inactive	inactive
C[C@@H](CCC(=O)O)C(=O)O	> 11.4 µM	3.57	5.4	0.834	> 46	> 9.22	inactive	inactive
Cc1cc2c(SCc3ccccc3Cl)nc(N)nc2nc1C	> 11.4 µM	-22.2	15	-10.5	> 46	> 9.22	inactive	inactive
Nc1ccn([C@H]2O[C@H](CO)[C@@H]3[O][Sn]([c]4ccccc4)([c]4ccccc4)[O][C@H]32)c(=O)n1	> 11.4 µM	-22.1	-9.06	-20.4	> 46	> 9.22	inactive	inactive
Nc1ccccc1N=Nc1c(S(=O)(=O)O)cc2cc(S(=O)(=O)O)cc(O)c2c1O	> 11.4 µM	-8.99	-1.89	-10.2	> 46	> 9.22	inactive	inactive
C[C@H]1[C@H](C)CC[C@]2(C(=O)O)CC[C@]3(C)C(=CC[C@@H]4[C@]5(C)C[C@H](O)[C@@H](O)[C@@](C)(CO)[C@@H]5[C@H](O)C[C@@]43C)[C@H]12	> 11.4 µM	-6.13	27.7	8.93	> 46	> 9.22	inactive	inactive
O=C(O)CCCN1CCCCC1	> 11.4 µM	9.35	1.19	9.26	> 46	> 9.22	inactive	inactive
CC(=O)Nc1ccccc1C=C1c2ccccc2-c2ccccc21	> 11.4 µM	-4.76	18	-16.5	> 46	> 9.22	inactive	inactive
CN(C)CCSS(=O)(=O)O	> 11.4 µM	6.2	5.08	-1.46	> 46	> 9.22	inactive	inactive
Cc1ccc(S(=O)(=O)OC2CCN(C)CC2)cc1	> 11.4 µM	0.369	2.31	3.66	> 46	> 9.22	inactive	inactive

Compound	Potency [1]	activity change, negative = inhibition [2] [%]	activity change, negative = inhibition [3] [%]	activity, negative = inhibition [4] [%]	Potency [5] [µM]	Potency [6] [µM]	Potency [7]	Potency [8]
Nc1nc(=O)c2[nH]cnc2n1O	> 11.4 µM	10.1	-5.74	7.15	> 46	> 9.22	inactive	inactive
CN1CCN(c2ncc3nc(CCc4ccccc4)c(=O)n(CCC#N)c3n2)CC1	> 11.4 µM	-1.24	-8.66	-3.93	> 9.22	> 46	inactive	inactive
CN(C)CCN1C(=O)CC[C@]2(C)C1=CC[C@@H]1[C@@H]2CC[C@]2(C)[C@H]1CC[C@]2(C)O	> 11.4 µM	3.79	-6.05	6.79	> 46	> 9.22	inactive	inactive
O=C(O)CCc1ccc(-c2ccccc2)[nH]1	> 11.4 µM	2.27	13.2	1.73	> 46	> 9.22	inactive	inactive
Cc1nc2sc3c(c2c(=O)[nH]1)CCCC3	> 11.4 µM	10.8	-6.08	6.96	> 46	> 9.22	inactive	inactive
Cc1ccc(C)c([C@@H]2NC(=O)c3ccccc3N2)c1	> 11.4 µM	-2.78	-14.2	-1.94	> 46	> 9.22	inactive	inactive
CN(C)Cc1cc(C(C)(C)C)cc(CNC2CCCCC2)c1O	> 11.4 µM	-6.47	-20.6	7.16	> 46	> 9.22	inactive	inactive
CCc1ccc(CCC(=O)O)nc1	> 11.4 µM	0.964	-3.46	-13.2	> 46	> 9.22	inactive	inactive
CN1CCN(CCCNN)CC1	> 11.4 µM	3.15	0.682	1.99	> 46	> 9.22	inactive	inactive
CN(C)C[C@@H](O)c1ccc(Cl)c2ccccc12	> 11.4 µM	13.3	-4.99	18.4	> 46	> 9.22	inactive	inactive
NCCNC(=S)S	9.83 µM (active)	3.85	-0.808	-0.434	> 46	> 9.22	inactive	inactive
CC(C)=CCNc1ncnc2c1c(C#N)cn2[C@H]1O[C@@H](CO)[C@@H](O)[C@@H]1O	> 11.4 µM	-1.6	6.29	10.4	> 46	> 9.22	inactive	inactive
Nc1nc(N)c(N=Nc2ccc(C(=O)O)c(O)c2)c(N)n1	> 11.4 µM	2.15	15.4	-2.93	> 46	> 9.22	inactive	inactive
C=CCNS(=O)(=O)c1ncnc2nc[nH]c12	> 11.4 µM	-7.02	-12.1	14.4	> 46	> 9.22	inactive	inactive
c1cncc(CSc2ncnc3nc[nH]c23)c1	> 11.4 µM	-2.25	19.6	8.79	> 46	> 9.22	inactive	inactive
Cc1ccn2c(CCc3nnc4cc(C)ccn34)nnc2c1	> 11.4 µM	2.24	11	-6.72	> 46	> 9.22	inactive	inactive
CCCS(=O)(=O)O	> 11.4 µM	-5.23	0.712	4.08	> 46	> 9.22	inactive	inactive
OC1(C(O)(c2ccc(-c3ccccc3)cc2)c2ccc(-c3ccccc3)cc2)CCCCC1	> 11.4 µM	7.3	2.32	1.1	> 46	> 9.22	inactive	inactive

Reference: PubChem BioAssay (NCATS)
